From PubChem BioAssay (EPA / NIEHS)
Results filed as inconclusive are left out. Some compounds were tested as several samples or in several runs, with calls that do not always agree. Activity calls are given as the source filed them. How the source made its calls, unless noted: active means hit-call score of the fitted dose curve at least 0.9, where 1 is the maximum; inconclusive means response in the unintended direction; inactive means score below 0.9.

Key:
[1] = STM_H9_OrnithineISnorm_perc: Stemina devTOX quickPredict H9 human embryonic stem cell (hESC)-based Assay for Ornithine (ORN) Metabolite Biomarker, Normalized (AID 2283712; active means hit-call score of the fitted dose curve at least 0.9, where 1 is the maximum; inactive means score below 0.9;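 further: ornithine released into spent medium during last day measured by mass spectrometry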)
In short: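 UPLC-HRMS readout: endogenous ornithine EIC area / 13C-ORN internal standard, then % of 0.1% DMSO median. H9 hESCs (pluripotent), 72h exposure, re-dosed with fresh media q24h; last 24-h spent media, deproteinized in 40% acetonitrile.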

[2] = STM_H9_CystineISnorm_perc: Stemina devTOX quickPredict H9 human embryonic stem cell (hESC)-based Assay for Cystine (CYSS) Metabolite Biomarker, Normalized (AID 2283713; active means hit-call score of the fitted dose curve at least 0.9, where 1 is the maximum; inactive means score below 0.9)
In short: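 UPLC-HRMS read-out: endogenous cystine peak area in spent medium, normalized to isotope-labeled internal standard and to median of 0.1% DMSO controls. Pluripotent H9 cells, 72h exposure, daily medium/compound replenishment; medium from last 24h sampled.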

[3] = CEETOX_H295R_MTT_cell_viability: Viability Assessment in the CeeTox HT-H295R MTT Assay (AID 2283718; active means hit-call score of the fitted dose curve at least 0.9, where 1 is the maximum; inactive means score below 0.9;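 on AC50: curve fitted both ways so AC50 may mark viability loss or gain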)
In short: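 H295R cells prestimulated 48 h with 10 uM forskolin, then exposed 48 h to test chemical (0.1% DMSO final). Viability by MTT (0.5 mg/ml, 4 h, 37 C), absorbance 570/650 nm; percent change versus DMSO, bidirectional fit.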

[4] = Tanguay_ZF_120hpf_ActivityScore_legacy: (Legacy) Oregon State University Tanguay Lab 120 Hour Post-fertilization zebrafish Assay Score for Activity (AID 2283742);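 on AC50: dechorionated Tropical 5D wild-type zebrafish embryos held singly per well; static exposure from 6 hpf until 120 hpf at 28 °C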
In short: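 In this whole-embryo screen, dechorionated zebrafish were exposed from 6 hpf until 120 hpf at 28C under a 0.64% DMSO vehicle. Developmental malformations and death were recorded by brightfield microscopy as binary endpoints.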

[5] = target: Luciferin 4-monooxygenase (Photinus pyralis) (UniProt P08659); assay: CCTE_Simmons_QuantiLum_inhib_2: CCTE's Firefly Luciferase Inhibition Assay, Simmons Lab (AID 2283767)
Sequence of Luciferin 4-monooxygenase (Photinus pyralis) (P08659 whole entry, looked up): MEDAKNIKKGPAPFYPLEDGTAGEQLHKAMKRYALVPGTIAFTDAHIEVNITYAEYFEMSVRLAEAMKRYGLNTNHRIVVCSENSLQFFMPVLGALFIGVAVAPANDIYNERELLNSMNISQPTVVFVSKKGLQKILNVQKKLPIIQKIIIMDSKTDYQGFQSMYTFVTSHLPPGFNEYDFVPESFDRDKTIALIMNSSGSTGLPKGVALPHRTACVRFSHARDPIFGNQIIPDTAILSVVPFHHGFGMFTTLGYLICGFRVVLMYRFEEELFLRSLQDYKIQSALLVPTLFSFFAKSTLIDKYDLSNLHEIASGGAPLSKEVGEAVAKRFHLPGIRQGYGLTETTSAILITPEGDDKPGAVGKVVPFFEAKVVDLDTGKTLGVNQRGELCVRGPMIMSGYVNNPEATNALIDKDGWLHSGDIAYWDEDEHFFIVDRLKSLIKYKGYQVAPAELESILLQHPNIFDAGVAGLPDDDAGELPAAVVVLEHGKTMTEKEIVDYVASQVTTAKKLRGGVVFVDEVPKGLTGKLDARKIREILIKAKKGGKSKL
In short: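 Cell-free QuantiLum luciferase, 5 ng/well; compounds 5 nM–87.5 uM final, 8 conc, 0.5% DMSO; 30 min, 37C, dark. Detection reagent (150 uM D-luciferin, 147 uM dATP, CoA, DTT, pH 7.8 final) injected per well, kinetic luminescence. Triplicate biological replicates.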

[6] = STM_H9_OrnCyssISnorm_ratio: Stemina devTOX quickPredict H9 human embryonic stem cell (hESC)-based Assay for Ornithine (ORN):Cystine (CYSS) Ratio (AID 2283714)
In short: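 H9 hESC, 72h, q24h re-dose; last-day media → acetonitrile deproteinization → UPLC-HRMS. ORN:CYSS ratio from isotope-normalized EIC areas, vs 0.1% DMSO; MTX references on each plate.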

[7] = read-out: Broad substrate specificity ATP-binding cassette transporter ABCG2 (Homo sapiens) (UniProt Q9UNQ0); assay: CLD_ABCG2_48hr: CellzDirect (CLD) Gene Expression Assay for ABC Transporter (ABCG2) at 48 hours (AID 2283704)
In short: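 ABCG2 transcript measured at 48 h by quantitative nuclease protection (chemiluminescent) and fitted for increase relative to 0.2% DMSO. Hepatocyte cultures from separate donors got fresh compound daily over two days; morphology annotated cytotoxicity.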

[8] = read-out: xenobiotic metabolism (CYP1A1), CYP1A1 (gene 1543); assay: CLD_CYP1A1_48hr: CellzDirect (CLD) Gene Expression Assay for xenobiotic metabolism (CYP1A1) at 48 hours (AID 2283705)
In short: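 CYP1A1 transcript measured by quantitative nuclease protection (chemiluminescent) 48 h after two daily treatments of human hepatocyte cultures, versus 0.2% DMSO. Morphology-based cytotoxicity flags accompany data; two donor preparations used.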

[9] = read-out: organic anion transporter (SLCO1B1), SLCO1B1 (gene 10599); assay: CLD_SLCO1B1_48hr: CellzDirect (CLD) Gene Expression Assay for organic anion transporter (SLCO1B1) at 48 hours (AID 2283707)
In short: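 SLCO1B1 transcript quantified by qNPA with chemiluminescent readout after 48 h of once-daily chemical exposure. Cultured human primary hepatocytes came from two donors, with 0.2% DMSO vehicle; positive-direction fitting against DMSO, cytotoxicity flagged by morphology.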

[10] = read-out: alkyl and aryl transferase (GSTA2), GSTA2 (gene 2939); assay: CLD_GSTA2_48hr: CellzDirect (CLD) Gene Expression Assay for alkyl and aryl transferase (GSTA2) at 48 hours (AID 2283708);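 further: active means mRNA induction above DMSO vehicle baseline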
In short: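 GSTA2 mRNA quantified by qNPA chemiluminescence in human primary hepatocyte lysates after 48 h of daily fresh chemical dosing. Increases fitted against 0.2% DMSO vehicle baseline; cytotoxicity from morphology annotated yes/no.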

[11] = read-out: glucuronosyltransferase (UGT1A1), UGT1A1 (gene 54658); assay: CLD_UGT1A1_48hr: CellzDirect (CLD) Gene Expression Assay for glucuronosyltransferase (UGT1A1) at 48 hours (AID 2283709);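 further: actives increase expression relative to DMSO so potency refers to induction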
In short: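 Quantitative nuclease protection assay (chemiluminescent) for UGT1A1 mRNA at 48 h in human hepatocyte cultures from two donors, redosed daily with fresh solutions. Induction fitted relative to 0.2% DMSO; phase-contrast morphology annotated cytotoxicity.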

[12] = read-out: sulfotransferase (SULT2A), SULT2A1 (gene 6822); assay: CLD_SULT2A_48hr: CellzDirect (CLD) Gene Expression Assay for sulfotransferase (SULT2A) at 48 hours (AID 2283710);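 further: hits raise SULT2A1 transcript above the 0.2% DMSO vehicle baseline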
In short: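 SULT2A1 transcript measured by qNPA chemiluminescence in human primary hepatocyte cultures after 48 h, with fresh dosing solutions on two consecutive days; gain-of-signal fitting against 0.2% DMSO vehicle; cytotoxicity annotated from phase-contrast morphology.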

[13] = read-out: Glyceraldehyde-3-phosphate dehydrogenase (Homo sapiens) (UniProt P04406); assay: CLD_GAPDH_48hr: CellzDirect (CLD) Gene Expression Assay for Baseline Control (Glyceraldehyde 3-phosphate dehydrogenase) at 48 hours (AID 2283706);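 further: active means higher GAPDH mRNA than DMSO vehicle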
In short: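 GAPDH baseline-control readout: qNPA chemiluminescent mRNA quantitation in human liver primary cells 48 h after daily dosing on two consecutive days, vehicle 0.2% DMSO; gain of signal fitted against DMSO, cytotoxicity flagged by phase-contrast morphology.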

[14] = read-out: HMG-CoA synthase (HMGCS2), HMGCS2 (gene 3158); assay: CLD_HMGCS2_48hr: CellzDirect (CLD) Gene Expression Assay for HMG-CoA synthase (HMGCS2) at 48 hours (AID 2283711)
In short: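 mRNA induction read by qNPA chemiluminescence, 48 h after dosing. Cultured primary human liver cells (two donor preparations) received fresh compound daily over two days against 0.2% DMSO vehicle; morphology-based cytotoxicity noted alongside.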

Sequence of Glyceraldehyde-3-phosphate dehydrogenase (Homo sapiens) (P04406 whole entry, looked up): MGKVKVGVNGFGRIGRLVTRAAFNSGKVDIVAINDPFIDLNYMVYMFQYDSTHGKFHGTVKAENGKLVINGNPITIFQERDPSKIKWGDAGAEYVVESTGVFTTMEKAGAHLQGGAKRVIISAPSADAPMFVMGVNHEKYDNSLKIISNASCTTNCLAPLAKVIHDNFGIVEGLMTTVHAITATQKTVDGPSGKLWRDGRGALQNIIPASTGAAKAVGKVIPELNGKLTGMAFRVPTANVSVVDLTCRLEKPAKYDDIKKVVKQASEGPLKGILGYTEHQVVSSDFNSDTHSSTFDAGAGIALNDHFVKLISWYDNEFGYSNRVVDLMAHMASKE
Sequence of Broad substrate specificity ATP-binding cassette transporter ABCG2 (Homo sapiens) (Q9UNQ0 whole entry, looked up): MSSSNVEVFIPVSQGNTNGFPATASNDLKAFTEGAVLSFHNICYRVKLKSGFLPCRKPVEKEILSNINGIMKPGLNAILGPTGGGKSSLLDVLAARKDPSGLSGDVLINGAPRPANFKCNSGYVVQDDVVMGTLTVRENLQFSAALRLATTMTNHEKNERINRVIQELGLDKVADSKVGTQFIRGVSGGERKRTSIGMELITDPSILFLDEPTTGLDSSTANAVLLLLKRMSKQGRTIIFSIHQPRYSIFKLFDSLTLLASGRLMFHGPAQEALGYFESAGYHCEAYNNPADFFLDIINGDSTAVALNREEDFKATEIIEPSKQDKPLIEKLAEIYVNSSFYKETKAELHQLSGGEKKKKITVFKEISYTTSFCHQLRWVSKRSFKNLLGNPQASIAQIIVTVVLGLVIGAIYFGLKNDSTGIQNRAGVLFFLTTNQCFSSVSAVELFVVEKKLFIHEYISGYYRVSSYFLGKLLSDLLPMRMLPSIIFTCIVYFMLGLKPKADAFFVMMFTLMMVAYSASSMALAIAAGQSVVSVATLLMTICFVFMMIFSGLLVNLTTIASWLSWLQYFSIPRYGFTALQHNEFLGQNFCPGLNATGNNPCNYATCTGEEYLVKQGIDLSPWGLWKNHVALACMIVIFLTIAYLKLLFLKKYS

With `C=CC(N)=O` the outcome [1] was “inactive”, the outcome [2] was “inactive” and the outcome [3] was “inactive”. The outcome [4] was “inactive”.
For `CC#Cc1cc(C)nc(Nc2ccccc2)n1`, the outcome [3] was “inactive” and the outcome [4] was “inactive”.
With `COS(=O)(=O)OC` the outcome [1] was “inactive”, the outcome [2] was “inactive” and the outcome [4] was “inactive”. The outcome [5] was “inactive”.
In the case of `CO/C=C(/C(=O)OC)c1ccccc1COc1cccc(C(F)(F)F)n1`, the AC50 [1] was 0.0992 µM (active), the outcome [2] was “inactive” and the outcome [6] was “inactive”. The AC50 [4] was 28.7 µM (active).
In the case of `O=NN(c1ccccc1)c1ccccc1`, the outcome [1] was “inactive”, the outcome [2] was “inactive” and the outcome [6] was “inactive”. The outcome [4] was “inactive”.
For `Cc1cccc(C)c1N`, the outcome [3] was “inactive” and the outcome [4] was “inactive”.
For `C1CC2OC2CC1C1CO1` (centres undefined), the AC50 [1] was 79.3 µM (active), the AC50 [2] was 47 µM (active) and the AC50 [6] was 66.1 µM (active). For the same molecule, the outcome [4] was “inactive”.
For `CCC(C)(CC)c1cc(NC(=O)c2c(OC)cccc2OC)on1`, the outcome [7] was “inactive”, the AC50 [8] was 3.98 µM (active) and the outcome [9] was “inactive”. For the same molecule, the outcome [10] was “inactive”, the AC50 [11] was 0.498 µM (active) and the AC50 [12] was 3.78 µM (active). For the same molecule, the AC50 [3] was 43 µM (active) and the outcome [4] was “inactive”.
With `CC1=C2C[C@H]3[C@@H](CC=C4C[C@@H](O)CC[C@@]43C)[C@@H]2CC[C@]12O[C@@H]1C[C@H](C)CN[C@H]1[C@H]2C` the outcome [1] was “inactive”, the outcome [2] was “inactive” and the outcome [6] was “inactive”. The outcome [3] was “inactive” and the AC50 [4] was 44.8 µM (active).
With `CCCCCCCCCC[N+](C)(C)CCCCCCCCCC` the AC50 [1] was 1.82 µM (active), the AC50 [2] was 2.44 µM (active) and the AC50 [6] was 1.94 µM (active). The AC50 [4] was 39.7 µM (active) and the outcome [5] was “inactive”.
With `CCSC(=O)N(CC)C1CCCCC1` the outcome [13] was “inactive”, the outcome [9] was “inactive” and the AC50 [10] was 7.96 µM (active). The outcome [11] was “inactive”, the outcome [12] was “inactive” and the outcome [1] was “inactive”. For the same molecule, the AC50 [2] was 32.1 µM (active), the AC50 [6] was 35.2 µM (active) and the outcome [3] was “inactive”. For the same molecule, the outcome [4] was “inactive”.
In the case of `CN(C)c1nc(=O)n(C2CCCCC2)c(=O)n1C`, the outcome [13] was “inactive”, the outcome [11] was “inactive” and the outcome [12] was “inactive”. For the same molecule, the outcome [14] was “inactive” and the outcome [4] was “inactive”.
With `CCCCCCOC(=O)c1ccccc1C(=O)OCCCCCC` the outcome [1] was “inactive”, the outcome [2] was “inactive” and the AC50 [6] was 3.69 µM (active). The AC50 [3] was 25.5 µM (active), the outcome [3] was “inactive” and the outcome [4] was “inactive”.
With `Nn1cnnc1` the AC50 [1] was 0.037 µM (active), the outcome [2] was “inactive” and the outcome [6] was “inactive”. For the same molecule, the outcome [4] was “inactive”.
For `c1cc2ccc3cccc4ccc(c1)c2c34`, the outcome [3] was “inactive” and the outcome [4] was “inactive”.
With `Clc1ccc(C(c2ccccc2Cl)C(Cl)(Cl)Cl)cc1` (centres undefined) the AC50 [1] was 79.3 µM (active), the AC50 [2] was 54.5 µM (active) and the AC50 [6] was 69.9 µM (active). The outcome [3] was “inactive” and the outcome [4] was “inactive”.
